# STAT3 SMM: binders of human STAT3 | P40763 | Small molecule microarray, His-STAT3 binding, anti-His fluorescence | calls only | 0.2% of 17,000 active | AID 624138;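 active means compounds whose four printed spots each show fluorescence over background unusually high for their array block, chance value under 7%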
# mut p53 SMM: binds human mutant p53 on microarray; 0.4% of 17,000 active; calls only; small molecule microarray binding, anti-GST fluorescence;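 active means compounds whose four printed spots each glow above background more than chance allows, each with a p-value under 7%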
# NFkB SMM: binds human NF-kappa-B p105 on microarray; P19838; Small molecule microarray, anti-His fluorescence binding; calls only; 1.3% of 17,000 active;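 active means spot fluorescence over background significantly raised, with a chance value under 7% in all four replicate spots of the compound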;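 further: probe protein is his-tagged human p50 processed subunit at 1 µg/ml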
# c-Myc SMM: binds human c-Myc on microarray. P01106. small molecule microarray, His-c-Myc binding, anti-His fluorescence. calls only. 1.5% of 17,000 active. AID 624141;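 active means spot fluorescence over background with P-value below 7% in all four replicate spots, showing protein binding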
# Target sequence (P01106 whole entry, looked up): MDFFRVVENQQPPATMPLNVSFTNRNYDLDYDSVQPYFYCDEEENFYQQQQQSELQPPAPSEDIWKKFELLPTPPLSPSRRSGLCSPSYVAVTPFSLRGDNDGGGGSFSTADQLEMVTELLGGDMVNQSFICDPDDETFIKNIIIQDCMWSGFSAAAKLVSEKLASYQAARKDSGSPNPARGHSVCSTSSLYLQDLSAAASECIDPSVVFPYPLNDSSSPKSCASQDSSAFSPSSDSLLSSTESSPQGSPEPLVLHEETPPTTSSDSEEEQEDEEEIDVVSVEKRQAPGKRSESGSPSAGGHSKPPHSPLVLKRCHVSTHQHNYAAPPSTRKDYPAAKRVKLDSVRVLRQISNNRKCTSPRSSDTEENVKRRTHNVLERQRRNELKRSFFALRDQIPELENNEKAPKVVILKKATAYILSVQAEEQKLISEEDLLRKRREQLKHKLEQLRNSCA
# Calls only; 0 = inactive; + = active, no number. Hits are enriched below; roughly 2.1% of the tested compounds scored in any of these assays.
SMILES,STAT3 SMM,mut p53 SMM,NFkB SMM,c-Myc SMM
CCc1ccc(C(Nc2cc(C)ccn2)c2ccc3cccnc3c2O)cc1 (centres undefined),0,+,0,0
O=C1O[C@H](c2ccccc2)[C@H](c2ccccc2)N2[C@H]1[C@@H](C(=O)N1CCCCCCC1)[C@]1(C(=O)Nc3ccccc31)[C@H]2c1ccc(OCCO)cc1,0,+,+,+
Cc1nn(C(=O)Cn2cc([N+](=O)[O-])cn2)c(C)c1Br,0,0,0,+
Cc1[nH]c2ccccc2c1C(=O)CSc1nc2sc3c(c2c(=O)n1-c1ccccc1)CCC3,0,0,0,0
C[C@H](CO)N1C[C@H](C)[C@@H](CN(C)Cc2ccc(-c3ccccc3)cc2)Oc2ccc(NC(=O)Nc3cccc4ccccc34)cc2CC1=O,0,0,+,0
C[C@@H]1CCCCO[C@@H](CN(C)Cc2ccccc2)[C@@H](C)CN([C@@H](C)CO)C(=O)c2cc(NC(=O)Nc3ccc4c(c3)OCO4)ccc2O1,0,0,0,0
Cc1ccc(S(=O)(=O)Nc2ccc3c(c2)C(=O)N([C@@H](C)CO)C[C@H](C)[C@@H](CN(C)C(=O)CCC(F)(F)F)OCCCC[C@H](C)O3)cc1,0,0,+,0
C[C@@H]1CCCCO[C@@H](CN(C)C(=O)CCC(F)(F)F)[C@@H](C)CN([C@H](C)CO)C(=O)c2cc(NS(=O)(=O)c3ccccc3)ccc2O1,0,0,0,0
C[C@@H]1CN([C@@H](C)CO)C(=O)c2cccc(NC(=O)c3cnccn3)c2O[C@H]1CN(C)C(=O)Nc1ccccc1,0,0,+,+
O=C1O[C@@H](c2ccccc2)[C@@H](c2ccccc2)N2[C@@H](c3ccc(O)cc3)[C@]3(C(=O)Nc4ccc(C#CCCO)cc43)[C@@H](C(=O)N3CCCCCCC3)[C@H]12,0,0,0,0
CN(CCC#N)S(=O)(=O)c1cccc2nsnc12,0,0,0,0
C[C@@H]1CN([C@H](C)CO)C(=O)c2cccc(NC(=O)C3CCOCC3)c2O[C@H]1CN(C)S(=O)(=O)c1cn(C)cn1,0,0,0,0
C[C@@H]1CN([C@@H](C)CO)C(=O)c2cc(NC(=O)NC3CCCCC3)ccc2O[C@@H]1CN(C)C(=O)Nc1cccc2ccccc12,0,0,0,0
C[C@H]1CN([C@@H](C)CO)C(=O)c2cccc(NC(=O)Nc3ccc(C(F)(F)F)cc3)c2O[C@@H]1CN(C)C(=O)NC1CCCCC1,+,0,0,0
O=C(Nc1ccccc1)C1=C[C@H](c2ccc(C(F)(F)F)cc2)C[C@H](OCCCCO)O1,0,0,0,0
C[C@H]1CN([C@@H](C)CO)C(=O)c2cccc(NC(=O)NC3CCCCC3)c2O[C@H]1CN(C)S(=O)(=O)c1ccc(Cl)cc1,0,0,0,+
CC(C)CC(NS(=O)(=O)c1cccc2nsnc12)C(=O)O (centres undefined),0,0,+,+
C[C@H](CO)N1C[C@H](C)[C@@H](CN(C)C(=O)CCC(F)(F)F)OCCCC[C@H](C)Oc2ccc(NS(=O)(=O)c3ccccc3)cc2C1=O,0,0,0,0
O=C(Cn1cc(CO)c2ccccc21)Nc1ccccc1,0,0,0,0
C[C@@H]1CCCCO[C@H](CN(C)CC2CC2)[C@H](C)CN([C@@H](C)CO)C(=O)c2cc(NC(=O)Nc3ccccc3)ccc2O1,0,0,0,0
Cc1noc(C)c1NC(=O)Nc1ccc2c(c1)C(=O)N([C@@H](C)CO)C[C@@H](C)[C@@H](CN(C)C(=O)C1CCCCC1)OCCCC[C@H](C)O2,0,0,0,+
COc1ccc(CCNC(=S)Nc2ccncc2)cc1OC,0,0,0,0
C[C@@H]1CN([C@@H](C)CO)C(=O)Cc2cc(NC(=O)CCN3CCOCC3)ccc2O[C@H]1CN(C)Cc1ccc(-c2ccccc2)cc1,0,0,0,+
O=C(O)C1=C[C@H](c2ccc(C(F)(F)F)cc2)C[C@H](OCCCCO)O1,+,0,0,0
O=C1O[C@@H](c2ccccc2)[C@@H](c2ccccc2)N2[C@@H](c3ccc(OCCO)cc3)[C@]3(C(=O)Nc4ccccc43)[C@@H](C(=O)N3CCCCCCC3)[C@H]12,0,+,+,+
Cc1noc(C)c1NC(=O)Nc1ccc2c(c1)C(=O)N([C@@H](C)CO)C[C@H](C)[C@H](CN(C)C(=O)C1CCCCC1)OCCCC[C@H](C)O2,0,0,0,0
O=C1O[C@@H](c2ccccc2)[C@@H](c2ccccc2)N2[C@@H](c3ccc(OCCO)cc3)[C@]3(C(=O)Nc4ccc(C#CCCO)cc43)[C@@H](C(=O)N3CCCCCCC3)[C@H]12,0,0,0,0
Cc1c(CC(=O)O)c(=O)oc2c(C)c(OCC(=O)O)ccc12,0,0,0,0
C[C@H](CO)N1C[C@H](C)[C@H](CN(C)C(=O)CCC(F)(F)F)OCCCC[C@H](C)Oc2ccc(NS(=O)(=O)c3ccccc3)cc2C1=O,0,0,+,+
C[C@H](CO)N1C[C@H](C)[C@@H](CN(C)C(=O)CCC(F)(F)F)OCCCC[C@H](C)Oc2ccc(NS(=O)(=O)c3ccc(F)cc3)cc2C1=O,0,0,+,+

# From PubChem
